A selection: hits, their analogues and other compounds. The true share with any hit is near 3.6%.
MITF act = activators of MITF-driven TRPM1 promoter activity in SK-MEL-5 cells; activation, % at 12.5 µM; AID 588334; SK-MEL-5 TRPM1-promoter luciferase, 24 h; % of positive control, neutral wells = 0; 300,000 compounds, 0.75% hits;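 active means mean activation of at least 80% with every replicate also reaching 80%; inconclusive means mean reaches 80% but some replicate falls short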;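 further: 0% = neutral control wells and 100% = parthenolide positive control wells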
esBAF inh = blocks esBAF chromatin remodeling in mouse ES cells; reporter increase, % at 12.5 µM; Bmi1-luciferase knock-in reporter, 24 h; 100% = twice the neutral-well signal; 350,000 compounds, 2% hits; in the data active means activation above about 40%; inconclusive means no clear call, values can overlap the other calls;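 further: 0% = median of the plate's neutral control wells and 100% = double that signal; a rise in the Bmi1 reporter signal indicates esBAF inhibition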
PHOSPHO1 inh = inhibitors of human PHOSPHO1 phosphatase. Q8TCT1. recombinant PHOSPHO1, absorbance phosphatase assay. inhibition, % at 13.3 µM. 290,000 compounds, 1.1% hits; in the data active means inhibition above about 60%
APOBEC3G inh = blocks human APOBEC3G single-stranded DNA deamination | AID 493012 | recombinant A3G, ssDNA deamination FAM/TAMRA fluorescence | Q9HC16 | 330,000 compounds, 0.28% hits | inhibition, % at 20 µM;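 active means inhibition of at least 40% at 20 µM, with no more than 30% in the related APOBEC3A deaminase screen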;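 further: plate controls were DMSO wells with A3G for no effect and wells lacking A3G enzyme for full effect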
Target sequence (Q9HC16 whole entry, looked up): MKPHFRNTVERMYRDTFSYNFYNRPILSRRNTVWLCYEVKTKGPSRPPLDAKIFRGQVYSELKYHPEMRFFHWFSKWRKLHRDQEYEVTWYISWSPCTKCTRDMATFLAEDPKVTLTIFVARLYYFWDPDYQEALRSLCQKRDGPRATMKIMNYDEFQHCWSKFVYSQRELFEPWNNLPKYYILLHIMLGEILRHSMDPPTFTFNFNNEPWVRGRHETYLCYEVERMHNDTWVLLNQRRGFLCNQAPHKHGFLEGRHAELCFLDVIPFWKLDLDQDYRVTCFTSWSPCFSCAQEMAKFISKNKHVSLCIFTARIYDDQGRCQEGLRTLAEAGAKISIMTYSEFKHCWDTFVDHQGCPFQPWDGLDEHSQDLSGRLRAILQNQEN
APOBEC3A inh = blocks human APOBEC3A ssDNA deamination. P31941. recombinant A3A, FAM/TAMRA ssDNA deamination fluorescence. inhibition, % at 20 µM. 330,000 compounds, 0.41% hits;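 active means at least 40% inhibition at 20 µM here, with at most 30% in a related deaminase screen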;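 further: plate controls were A3A with DMSO for no effect and wells lacking A3A enzyme for full effect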
Target sequence (P31941 whole entry, looked up): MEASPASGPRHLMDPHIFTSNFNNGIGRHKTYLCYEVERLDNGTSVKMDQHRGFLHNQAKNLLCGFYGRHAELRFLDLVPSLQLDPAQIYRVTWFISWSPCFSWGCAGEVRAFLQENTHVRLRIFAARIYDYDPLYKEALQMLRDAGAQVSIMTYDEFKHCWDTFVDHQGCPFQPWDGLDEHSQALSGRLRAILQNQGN
Wnt act = Wnt/beta-catenin pathway activation | Wnt/beta-catenin reporter cell assay, activator, plate reader | activation, % at 9.35 µM | 300,000 compounds, 1.2% hits; in the data active means activation above about 30%, passing the limit was not always enough; inconclusive means no clear call, values can overlap the other calls;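 further: 0% = neutral control wells and 100% = positive control wells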
* = called active by the depositor; u = inconclusive; x = no result shown.

SMILES	MITF act	esBAF inh	PHOSPHO1 inh	APOBEC3G inh	APOBEC3A inh	Wnt act
c1ccc(-c2ccc(-c3ccccc3)[nH]2)cc1	46	72*	x	x	x	0
O=C(C[C@H]1CC[C@@H](NC(=O)Cc2ccccn2)[C@@H](CO)O1)NCCCN1CCOCC1	x	5	x	x	x	x
CCN1C(=Nc2ccc(Cl)cc2)SC/C1=C\C(=O)OC	u	61*	24	0	-1	13
COc1ccc(-c2[nH]c(-c3ccccc3)nc2SCC(=O)NCc2ccco2)cc1OC	2	3	-9	-6	-4	8
Fc1ccc2cc(-c3ccccc3)ncc2c1	92*	61*	x	-5	-1	33*
O=C([C@@H]1[C@@H](CO)[C@@H]2Cn3c(ccc(-c4ccncc4)c3=O)[C@@H]2N1Cc1cocn1)N1CCCCC1	x	-1	x	x	x	x
COc1cc(OC)c2c(-c3cccc(-c4ccc(OC)c(OC)c4)c3)cc(=O)oc2c1	-60	-11	x	-1	-2	-3
CC(C)=CCC/C(C)=C/CNC(=O)C[C@H]1C[C@H](C(=O)N2CCCCC2)[C@@]2(CCc3ccccc3)c3[nH]c4ccc(Cl)cc4c3CCN2C1=O	8	-4	x	1	0	-3
C/C=C/c1cnc2c(c1)C(=O)N([C@H](C)CO)C[C@@H](C)[C@H](CN(C)C(=O)Cc1ccccc1)O2	x	7	x	x	x	x
Cc1occc1C(=O)N/N=C/c1ccc(OCc2ccccc2)cc1	x	54*	-12	-1	3	38*
Cc1noc(C)c1NC(=O)Nc1ccc2c(c1)C(=O)N([C@H](C)CO)C[C@H](C)[C@@H](CN(C)Cc1ccc(C(=O)O)cc1)O2	x	3	x	x	x	x
COc1ccc(CCN(Cc2ccccn2)C(=S)Nc2cccc(C)c2)cc1OC	6	-3	22	-15	0	45*
COc1cccc(-c2cc(C(=O)NCc3ccco3)no2)c1	63	45*	-19	0	2	-4
Cc1ccc(S(=O)(=O)N[C@H]2CC[C@@H](CCn3cc(C4CC4)nn3)O[C@H]2CO)cc1	x	-2	x	x	x	x
Cc1nnc(SCc2ccc(F)cc2Cl)s1	72	50*	10	-5	-1	x
C[C@@H](NC(=O)[C@@H]1[C@@H](CO)[C@@H]2Cn3c(ccc(C4=CCCCC4)c3=O)[C@H]1N2)c1ccccc1	x	3	x	x	x	x
COC(=O)c1ccc(NC(=O)C2C3C=CC(O3)C2C(=O)O)cc1 (stereo unspecified)	9	57*	14	-3	1	x
Cc1cc(C)c2nc(N3CCC(C(=O)N4CCCC4)CC3)sc2c1	-8	10	18	4	0	-2
c1ccc(COc2ccc(OCCn3cncn3)cc2)cc1	u	68*	-6	-7	-4	x
Cc1ccc2cc3cc(C(=O)N4CCCCC4C)oc3nc2c1 (stereo unspecified)	74	50*	-22	-11	-3	x
O=C(/C=C/c1ccccc1Cl)Nc1ccccc1	x	x	20	2	1	45*
N#Cc1cc2c([nH]c1=S)CCCCCC2	5	-5	93*	39	-6	x
N#Cc1ccc(NC(=O)CCc2nc3ccccc3s2)cc1	1	4	0	-7	-1	-1
Cc1noc(C)c1NC(=O)N(C)C[C@@H]1Oc2ccc(NC(=O)NC(C)C)cc2C(=O)N([C@H](C)CO)C[C@H]1C	x	1	x	x	x	x
CCOc1ccc(NC(=O)c2ccncc2)cc1	8	x	3	-6	-3	x
SMILES	MITF act	esBAF inh	PHOSPHO1 inh	APOBEC3G inh	APOBEC3A inh	Wnt act
O=C(C[C@H]1C[C@@H]2c3cc(NS(=O)(=O)c4ccc(F)cc4)ccc3O[C@@H]2[C@H](CO)O1)NCc1ccccn1	x	-3	x	x	x	x
CC1CCCN(CCCOc2ccc(Cl)cc2Br)C1 (stereo unspecified)	20	x	5	-7	-5	8
CCn1c(SCC(=O)c2ccccc2)nnc1-c1cnccn1	x	50*	7	-4	-3	36*
CN1CCN(c2ccc(NC(=O)c3ccc(-c4ccccc4F)o3)cc2)CC1	27	-23	x	-4	1	49*
COc1ccccc1CNC(=O)C[C@H]1CC[C@H](NC(=O)CN(C)C)[C@H](CO)O1	x	-4	x	x	x	x
C[C@@H]1CN([C@H](C)CO)C(=O)c2cc(C#CC3CC3)cnc2O[C@H]1CN(C)C(=O)Nc1ccccc1	x	-6	x	x	x	x
Cc1ccsc1/C=N/NC(=O)Nc1ccccc1	107*	x	23	-20	-7	16
CC1CCCCN1CCCNC(=O)c1ccc2nc(N3CCCCC3)sc2c1 (stereo unspecified)	x	58*	25	-10	-2	12
COc1ccc(/C=C/C(=O)c2ccncc2)c2ccccc12	0	x	2	-7	-2	7
Cc1cc(C(=O)CSc2ccccc2)cc(C)c1O	39	68*	30	-6	-4	12
CCc1ccc(-c2ccc(SCc3ccccn3)nn2)cc1	71	63*	8	-5	-1	13
COc1ccc(S(=O)(=O)N2CC[C@@H]3[C@@H](CO)N(C)c4ccc(-c5ccccc5F)cc4[C@@H]32)cc1	x	0	x	x	x	x
Cc1cccc(Nc2n[nH]c(=S)s2)c1C	1	x	100*	39	-2	1
CC(=O)COC(=O)c1ccc2noc(-c3ccccc3)c2c1	-6	27	12	-7	0	5
CCOC(=O)C1CCN(C(=O)CN2C(=O)NC3(CCCCC3)C2=O)CC1	3	1	x	-3	4	43*
CC(=O)c1sc(Nc2ccccc2)nc1C	x	36	x	x	x	1
COCC(=O)N1C[C@@H](C)[C@H](OC)CN(C)C(=O)c2cc(NC(=O)C3CCC3)ccc2OC[C@@H]1C	x	0	x	x	x	x
COC(=O)c1ccc(NC(=S)Nc2ccc(O)cc2)cc1	3	x	8	-6	-3	1
Cc1ccc(-c2ccc3c(c2)O[C@H](CN(C)C(=O)C2CC2)[C@H](C)CN([C@H](C)CO)S3(=O)=O)cc1	x	-11	x	x	x	x
O=C(CC(SCCO)c1ccc2c(c1)OCO2)c1cccs1 (stereo unspecified)	88*	84*	83*	-4	0	42*
COc1ccc(/C=C2\SC(=O)N(CCNC(=O)CCS(=O)(=O)c3ccc(C)cc3)C2=O)cc1	55	x	-13	-10	-4	33*
[O-]/[N+](=C/c1ccco1)c1ccccc1	26	14	17	-7	-5	7
Cc1nnc(SCc2c(Cl)cccc2Cl)s1	48	55*	24	0	-3	0
Cc1cccnc1NC(=O)c1c(O)c2cccc3c2n(c1=O)CCC3	-24	-10	-60	-8	-5	-4
O=c1cc(-c2ccccc2)oc2ccccc12	46	56*	x	0	5	2
Cc1ccc(SCC(=O)c2ccc[nH]2)cc1	70	61*	-9	0	3	8
COc1ccc(NC(=O)CN(C)S(=O)(=O)c2ccc3[nH]c(=O)oc3c2)cc1	-3	-9	63*	-6	-6	5

Assay outcomes from PubChem.
